The values that follow come from PubChem BioAssay.

Active and inactive are the calls of the source.

The subject of assay [1] is PRMT1 (protein arginine N-methyltransferase 1). Briefly: small molecules binding arginine methyltransferase PRMT1 – biochemical, small-molecule microarray, 635 nm fluorescence, primary screen (AID 1088).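 Note: binding of Prmt1 protein to compounds spotted on small-molecule microarray slides.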 The conditions noted are these: higher = more signal.
A short description of assay [2]: growth effects on S. cerevisiae YJM789 – YJM789 clinical isolate, OD600, 24 h, basal, primary screen (AID 1089).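 Note: growth of clinical yeast isolate S. cerevisiae YJM 789 seeded 1000 cells per well; test concentration not given here.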 Particulars: higher = more signal, called active from +8 up or from −8 down.
The nature of assay [3]: S. pombe growth modifiers, basal conditions – strain 972, OD600, 24 h, no modulator, primary screen (AID 1090).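 Note: basal condition with compound alone and no growth modifier present; test concentration not given here.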 The conditions noted are these: S. pombe 972 growth, higher = more signal, called active from +8 up or from −8 down.
The nature of assay [4]: budding yeast growth modifiers under rapamycin – strain BY4716, OD600, 96 h, primary screen (AID 1091). Note: test concentration not given here. Particulars: S. cerevisiae BY4716 + rapamycin, higher = more signal, called active from +8 up or from −8 down.
The target in assay [5] is Torsin-1A-interacting protein 2 (Homo sapiens) (UniProt Q8NFQ8). Briefly: small molecules binding lysate-expressed LULL1 – cell lysate, human LULL1 lysate, 635/667 nm fluorescence, primary screen (AID 1092).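 Note: probe is lysate of COS7 cells overexpressing human LULL1; score merges per-feature 667 nm fluorescence with signal-to-noise.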 Particulars: small-molecule microarray, hLULL1 lysate binding, 635 nm fluorescence; higher = more signal.
Torsin-1A-interacting protein 2 (Homo sapiens), sequence (Q8NFQ8 whole entry, looked up): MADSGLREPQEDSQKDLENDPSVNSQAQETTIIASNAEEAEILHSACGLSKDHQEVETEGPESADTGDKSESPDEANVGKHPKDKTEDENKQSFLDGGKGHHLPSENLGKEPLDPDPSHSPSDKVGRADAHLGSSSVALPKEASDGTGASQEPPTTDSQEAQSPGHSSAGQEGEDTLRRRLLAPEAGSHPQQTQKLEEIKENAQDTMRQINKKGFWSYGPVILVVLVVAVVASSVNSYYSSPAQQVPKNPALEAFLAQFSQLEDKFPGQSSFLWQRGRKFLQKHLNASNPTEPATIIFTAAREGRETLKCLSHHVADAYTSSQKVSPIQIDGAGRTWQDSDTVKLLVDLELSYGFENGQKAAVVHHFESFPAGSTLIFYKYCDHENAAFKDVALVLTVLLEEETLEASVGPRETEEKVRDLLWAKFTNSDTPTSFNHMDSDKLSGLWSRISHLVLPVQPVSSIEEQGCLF
A short description of assay [6]: optical density change of DRC41 E. coli – strain DRC41, OD650, 24 h, E. coli filamentation project, primary screen (AID 1093).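 Note: MC1000 strain lacking acrAB efflux and sulA so SOS filamentation is blocked; test concentration not given here.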 Particulars: E. coli DRC41 growth, higher = more signal, called active from +8 up or from −8 down.
Assay [7] in a line: probe aLefty2 binding to arrayed compounds – biochemical, biotinylated probe, 635/667 nm fluorescence, primary screen (AID 1094).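 Note: score merges spot fluorescence near 667 nm with spot signal-to-noise ratio.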 The conditions noted are these: small-molecule microarray, higher = more signal.
Assay [8] relates to Noggin (protein binding on small-molecule microarray). Kind of assay: small molecules binding Noggin protein – biochemical, 635/667 nm fluorescence, primary screen (AID 1095).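 Note: score merges 667 nm feature fluorescence with signal to noise over triplicate slides.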 The conditions noted are these: 635 nm fluorescence, higher = more signal.
Assay [9] concerns the target Neurogenic locus notch homolog protein 3 (Homo sapiens) (UniProt Q9UM47). Briefly: small molecules binding NOTCH3 protein – biochemical, 635/667 nm fluorescence, primary screen (AID 1096). The conditions noted are these: small-molecule microarray, 635 nm fluorescence, higher = more signal.
Assay [10] can be described thus: probe aEGFR binding to arrayed compounds – biochemical, biotinylated probe, 635/667 nm fluorescence, primary screen (AID 1097).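 Note: probe is a biotinylated anti-EGFR antibody binding compounds printed on slides; score combines fluorescence near 667 nm and signal to noise of each spot.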 Particulars: small-molecule microarray, higher = more signal.
In assay [11] the test system is Plasmodium falciparum Sir2 (PF13_0152, Sir2A). Kind of assay: Plasmodium falciparum Sir2A binding compounds – biochemical, small-molecule microarray, 635 nm fluorescence, primary screen (AID 1098).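 Note: score merges spot fluorescence intensity with its signal-to-noise ratio.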 The conditions noted are these: fluorescence 635 nm, higher = more signal.
The nature of assay [12]: probe aDKK1 binding to arrayed compounds – biochemical, biotinylated probe, 635/667 nm fluorescence, primary screen (AID 1099).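 Note: score merges 667nm spot fluorescence with signal to noise across triplicate slides; reference of the scale not given here.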 The conditions noted are these: small-molecule microarray, higher = more signal.
A short description of assay [13]: probe aCHRDL2 binding to arrayed compounds – biochemical, biotinylated probe, 635/667 nm fluorescence, primary screen (AID 1100). Particulars: small-molecule microarray, higher = more signal.
A short description of assay [14]: change in splice reporter luminescence, either direction, cell-based, HEK293, spliceosome inhibition project, primary screen (AID 1101).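 Note: HEK293 cells carrying a splicing-competent luciferase reporter gene; test concentration not given here.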 The conditions noted are these: HEK293 splicing luciferase reporter, 24 h, higher = more signal, called active from +8 up or from −8 down. (In general: A reporter such as luciferase makes a cellular process visible.)
Assay [15] addresses Fibroblast growth factor 10 (Homo sapiens) (UniProt O15520). Kind of assay: compounds binding fibroblast growth factor 10 – biochemical, small-molecule microarray, 635 nm fluorescence, primary screen (AID 1102). Particulars: FGF10 binding, fluorescence 635 nm, higher = more signal.
Assay [16] relates to glycogen synthase kinase-3 (GSK3A per assay name; protocol says GSK3B). Briefly: compounds binding glycogen synthase kinase-3 – biochemical, small-molecule microarray, 635 nm fluorescence, GSK3A, primary screen (AID 1103). Note: the record names both GSK3A and GSK3B. Particulars: fluorescence 635 nm, higher = more signal.
In assay [17] the target is Epidermal growth factor receptor (Homo sapiens) (UniProt P00533). Briefly: compounds binding epidermal growth factor receptor – biochemical, small-molecule microarray, 635 nm fluorescence, primary screen (AID 1104).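 Note: score merges 667 nm emission intensity with spot signal to noise over triplicate slides.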 Particulars: EGFR binding, higher = more signal.
Epidermal growth factor receptor (Homo sapiens), sequence (P00533 whole entry, looked up): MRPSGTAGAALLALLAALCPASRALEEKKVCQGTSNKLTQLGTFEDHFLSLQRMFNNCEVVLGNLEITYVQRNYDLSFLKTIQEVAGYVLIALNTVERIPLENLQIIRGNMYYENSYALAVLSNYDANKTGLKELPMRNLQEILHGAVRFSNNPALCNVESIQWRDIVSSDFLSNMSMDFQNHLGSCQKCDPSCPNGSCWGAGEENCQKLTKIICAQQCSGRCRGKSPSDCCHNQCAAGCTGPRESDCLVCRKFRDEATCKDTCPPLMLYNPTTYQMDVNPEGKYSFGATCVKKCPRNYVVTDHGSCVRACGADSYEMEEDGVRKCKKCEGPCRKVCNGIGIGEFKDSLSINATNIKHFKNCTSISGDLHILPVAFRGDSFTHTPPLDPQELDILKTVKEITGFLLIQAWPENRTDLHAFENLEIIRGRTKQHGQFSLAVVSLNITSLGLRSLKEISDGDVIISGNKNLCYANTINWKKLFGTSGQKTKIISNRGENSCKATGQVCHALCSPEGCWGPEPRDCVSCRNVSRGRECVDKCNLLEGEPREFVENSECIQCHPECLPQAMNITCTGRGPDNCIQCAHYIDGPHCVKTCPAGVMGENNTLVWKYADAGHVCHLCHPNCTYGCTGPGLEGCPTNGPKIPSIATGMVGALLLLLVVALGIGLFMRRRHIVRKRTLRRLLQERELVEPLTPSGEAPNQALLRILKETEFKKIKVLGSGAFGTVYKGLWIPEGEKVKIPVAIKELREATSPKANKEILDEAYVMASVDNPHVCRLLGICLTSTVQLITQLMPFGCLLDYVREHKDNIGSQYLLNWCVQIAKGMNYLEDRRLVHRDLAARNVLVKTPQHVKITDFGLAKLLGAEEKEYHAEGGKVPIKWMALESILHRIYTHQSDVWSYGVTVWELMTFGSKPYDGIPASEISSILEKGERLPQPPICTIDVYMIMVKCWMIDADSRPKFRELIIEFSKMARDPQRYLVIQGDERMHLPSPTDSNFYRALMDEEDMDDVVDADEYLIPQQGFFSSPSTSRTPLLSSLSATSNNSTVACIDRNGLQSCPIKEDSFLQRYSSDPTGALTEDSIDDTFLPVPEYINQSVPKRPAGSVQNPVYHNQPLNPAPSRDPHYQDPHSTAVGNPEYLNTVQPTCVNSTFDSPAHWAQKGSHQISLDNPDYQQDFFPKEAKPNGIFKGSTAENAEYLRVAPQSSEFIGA
Assay [18] deals with Follistatin-related protein 3 (Homo sapiens) (UniProt O95633). Kind of assay: compounds binding follistatin-related protein 3 – biochemical, small-molecule microarray, 635 nm fluorescence, primary screen (AID 1105).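 Note: score merges emission near 667 nm and signal to noise per printed spot across three slides.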 Particulars: FSTL3 binding, higher = more signal.
Follistatin-related protein 3 (Homo sapiens), sequence (O95633 whole entry, looked up): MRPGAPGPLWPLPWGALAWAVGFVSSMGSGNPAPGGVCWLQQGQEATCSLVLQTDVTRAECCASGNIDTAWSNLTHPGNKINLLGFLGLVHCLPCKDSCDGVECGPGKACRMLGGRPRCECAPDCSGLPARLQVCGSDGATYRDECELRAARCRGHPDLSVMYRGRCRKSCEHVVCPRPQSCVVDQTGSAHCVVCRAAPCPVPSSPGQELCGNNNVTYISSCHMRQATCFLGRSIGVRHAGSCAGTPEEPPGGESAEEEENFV
The target in assay [19] is Dickkopf-related protein 1 (Homo sapiens) (UniProt O94907). Briefly: small molecules binding DKK1 protein – biochemical, small-molecule microarray, 635 nm fluorescence scan, primary screen (AID 1106).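 Note: score merges emission near 667 nm with signal to noise over three replicate slides.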 Particulars: higher = more signal.
Dickkopf-related protein 1 (Homo sapiens), sequence (O94907 whole entry, looked up): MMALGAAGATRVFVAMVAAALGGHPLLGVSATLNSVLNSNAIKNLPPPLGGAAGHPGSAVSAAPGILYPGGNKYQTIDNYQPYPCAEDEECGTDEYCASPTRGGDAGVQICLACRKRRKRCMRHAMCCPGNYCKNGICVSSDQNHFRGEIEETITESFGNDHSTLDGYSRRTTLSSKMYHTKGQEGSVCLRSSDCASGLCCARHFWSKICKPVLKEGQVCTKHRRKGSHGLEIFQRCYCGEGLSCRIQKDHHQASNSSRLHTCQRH
Assay [20] deals with Inhibin beta A chain (activin A). Briefly: small molecules binding activin A – biochemical, small-molecule microarray, 635 nm fluorescence scan, primary screen (AID 1107).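 Note: mouse activin A protein probed at 4.33 µg/mL on printed slides; score merges bound-protein fluorescence near 667 nm with spot signal-to-noise.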 The conditions noted are these: INHBA, higher = more signal.

Fibroblast growth factor 10 (Homo sapiens), sequence (O15520 whole entry, looked up): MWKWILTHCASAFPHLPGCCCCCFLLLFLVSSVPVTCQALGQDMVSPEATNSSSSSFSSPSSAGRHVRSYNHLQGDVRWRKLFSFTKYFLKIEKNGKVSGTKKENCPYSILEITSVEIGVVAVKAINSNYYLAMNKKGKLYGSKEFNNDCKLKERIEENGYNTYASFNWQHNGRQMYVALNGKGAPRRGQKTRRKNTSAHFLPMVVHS
Neurogenic locus notch homolog protein 3 (Homo sapiens), sequence (Q9UM47 whole entry, looked up): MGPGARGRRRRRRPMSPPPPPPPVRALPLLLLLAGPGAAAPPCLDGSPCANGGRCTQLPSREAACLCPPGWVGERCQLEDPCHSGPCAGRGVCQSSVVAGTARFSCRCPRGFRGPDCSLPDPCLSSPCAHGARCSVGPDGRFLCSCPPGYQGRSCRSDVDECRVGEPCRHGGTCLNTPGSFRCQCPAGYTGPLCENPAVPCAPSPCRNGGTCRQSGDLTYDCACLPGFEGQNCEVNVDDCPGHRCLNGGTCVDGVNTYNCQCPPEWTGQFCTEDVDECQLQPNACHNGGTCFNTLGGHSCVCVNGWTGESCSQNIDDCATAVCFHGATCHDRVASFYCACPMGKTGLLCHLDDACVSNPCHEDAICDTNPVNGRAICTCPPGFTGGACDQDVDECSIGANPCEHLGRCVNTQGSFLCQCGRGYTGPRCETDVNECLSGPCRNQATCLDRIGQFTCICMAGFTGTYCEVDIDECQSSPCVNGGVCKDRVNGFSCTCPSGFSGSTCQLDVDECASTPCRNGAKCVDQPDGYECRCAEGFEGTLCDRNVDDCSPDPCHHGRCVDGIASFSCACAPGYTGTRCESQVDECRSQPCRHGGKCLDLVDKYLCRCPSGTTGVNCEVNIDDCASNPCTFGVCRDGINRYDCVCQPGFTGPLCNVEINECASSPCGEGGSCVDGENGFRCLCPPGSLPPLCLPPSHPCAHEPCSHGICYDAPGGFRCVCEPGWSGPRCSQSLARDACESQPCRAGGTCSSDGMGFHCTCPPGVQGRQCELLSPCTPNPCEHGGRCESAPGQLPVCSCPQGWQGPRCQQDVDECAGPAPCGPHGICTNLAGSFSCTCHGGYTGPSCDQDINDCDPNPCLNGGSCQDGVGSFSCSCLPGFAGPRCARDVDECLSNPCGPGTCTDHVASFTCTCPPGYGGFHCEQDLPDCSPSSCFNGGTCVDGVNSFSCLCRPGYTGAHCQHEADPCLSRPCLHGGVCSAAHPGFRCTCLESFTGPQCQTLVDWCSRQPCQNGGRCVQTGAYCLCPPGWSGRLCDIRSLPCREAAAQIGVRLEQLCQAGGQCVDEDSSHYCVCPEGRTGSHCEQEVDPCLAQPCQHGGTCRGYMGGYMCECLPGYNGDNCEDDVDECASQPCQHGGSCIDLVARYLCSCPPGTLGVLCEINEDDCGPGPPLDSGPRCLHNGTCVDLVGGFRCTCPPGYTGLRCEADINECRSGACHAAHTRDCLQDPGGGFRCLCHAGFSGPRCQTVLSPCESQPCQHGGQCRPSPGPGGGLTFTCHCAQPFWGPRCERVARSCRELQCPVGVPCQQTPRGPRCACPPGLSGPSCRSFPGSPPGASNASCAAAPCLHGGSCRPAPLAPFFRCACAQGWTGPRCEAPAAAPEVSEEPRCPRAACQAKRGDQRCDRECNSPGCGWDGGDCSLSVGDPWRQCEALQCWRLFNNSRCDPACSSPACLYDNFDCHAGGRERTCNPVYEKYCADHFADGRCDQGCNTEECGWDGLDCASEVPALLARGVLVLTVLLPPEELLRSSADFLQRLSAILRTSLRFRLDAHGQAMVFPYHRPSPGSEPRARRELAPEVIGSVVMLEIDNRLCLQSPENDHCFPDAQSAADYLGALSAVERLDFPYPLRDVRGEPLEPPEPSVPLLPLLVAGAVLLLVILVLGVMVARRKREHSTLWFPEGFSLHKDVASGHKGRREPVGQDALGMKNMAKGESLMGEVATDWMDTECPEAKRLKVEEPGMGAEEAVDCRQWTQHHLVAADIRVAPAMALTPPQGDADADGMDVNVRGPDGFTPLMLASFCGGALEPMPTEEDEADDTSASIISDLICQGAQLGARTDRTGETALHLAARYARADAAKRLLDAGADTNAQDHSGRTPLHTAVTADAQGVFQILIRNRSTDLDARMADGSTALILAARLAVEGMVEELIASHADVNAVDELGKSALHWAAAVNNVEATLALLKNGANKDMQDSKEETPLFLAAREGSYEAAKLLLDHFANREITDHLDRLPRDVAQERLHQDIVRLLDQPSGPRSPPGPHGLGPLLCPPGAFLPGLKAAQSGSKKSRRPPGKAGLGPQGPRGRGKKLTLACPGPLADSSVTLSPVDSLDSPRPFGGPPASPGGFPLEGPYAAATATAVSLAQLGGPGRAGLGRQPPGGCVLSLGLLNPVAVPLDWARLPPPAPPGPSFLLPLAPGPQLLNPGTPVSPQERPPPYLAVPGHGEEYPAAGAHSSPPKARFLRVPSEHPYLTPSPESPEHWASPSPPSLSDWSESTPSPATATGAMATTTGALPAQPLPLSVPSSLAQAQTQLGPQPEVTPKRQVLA

As to `CC(=O)OC[C@H]1O[C@@H](ON=C(C)C)[C@H](OC(C)=O)[C@@H](OC(C)=O)[C@@H]1OC(C)=O`, the composite z-score was -0.312 in assay [1]; -1.31 in [5]; 0.089 in [7]; 0.0419 in assay [8]; -1.53 in assay [9]; -0.0393 in assay [10]. Further, the composite z-score in assay [11] is -0.745; in assay [12] it was -0.191; in [13], 0.46; in [15], -0.527; in assay [16], -1.28; in [17], -0.246. Besides, the composite z-score was -1.57 in [18], -1.38 in assay [19] and -2.17 in assay [20]. Moreover, the z-score was 0.559 (inactive) in assay [2]; -0.159 (inactive) in assay [3]; 0.196 (inactive) in assay [4]; -0.109 (inactive) in assay [6]; 0.851 (inactive) in assay [14].
In the case of `COC(=O)[C@@H]1CC[C@H](C)[C@@H](c2ccc(C)cc2)N1C(=O)c1ccc(C=NO[C@@H](C)c2cc(-c3c(C)cc(C)cc3C)no2)cc1`, the composite z-score in assay [1] is 1.05; in assay [5], 0.919; in [7], -0.0727; in [8], 0.3; in assay [9], 0.35; in assay [10], -0.165. The composite z-score in assay [11] is 0.321; in assay [12], -0.12; in assay [13], -0.144; in assay [15] it was 0.418; in assay [16], 0.738; in [17], 0.51. The composite z-score worked out at 0.242 in assay [18], 0.675 in assay [19] and 0.598 in [20]. Moreover, the z-score in assay [2] is -0.0984 (inactive); in [3] it was 0.358 (inactive); in assay [4], 0.612 (inactive); in assay [6] it was 0.328 (inactive); in assay [14], -1.04 (inactive).
As to `CC(CCN1CCc2nc(-c3ccccc3)c(-c3ccccc3)cc2C1)=NOC(C)CN1CCCc2nc(C)c(C)cc21` (stereo not given), the composite z-score was 1.56 in [1]; 2.22 in assay [5]; 0.0704 in assay [7]; 0.582 in [8]; 1.09 in [9]; 0.0709 in assay [10]. For the same compound, the composite z-score in assay [11] is 0.934; in assay [12], 0.196; in [13], -0.218; in assay [15] it was 0.942; in assay [16] it was 1.02; in assay [17], 0.603. Besides, the results for the composite z-score in assay [18], in assay [19] and in assay [20] were 1.02, 0.732 and 0.858, respectively. Besides, the z-score in assay [2] was -1.4 (inactive); in assay [3], -12.6 (active); in assay [4], -3.45 (inactive); in [6] it was 0.419 (inactive); in assay [14] it was 1.12 (inactive).
In the case of `CO[C@@H]1C=CCC(=O)N[C@@H](C)C(=O)OC[C@@H](OC)[C@H](C)C=CCC(=O)OC[C@H]1C`, the composite z-score in assay [1] was 1.37; in [5] it was -1.33; in assay [7], -0.124; in [8] it was 1.89; in assay [9] it was 0.312; in assay [10] it was -0.0357. For the same compound, the composite z-score in assay [11] is 1.27; in assay [12] it was -0.266; in assay [13], -1.14; in assay [15], 0.656; in assay [16], 0.808; in assay [17] it was 1.07. The figures for the composite z-score in assay [18], in assay [19] and in [20] were 1.53, 1.35 and 1.77, respectively. For the same compound, the z-score in assay [2] was -0.563 (inactive); in assay [3], -0.832 (inactive); in assay [4] it was -0.333 (inactive); in [6] it was 0.615 (inactive); in assay [14] it was 0.175 (inactive).
`C=CCOCC1CN2[C@@H](CC[C@@H](C)[C@@H]2c2ccc(Br)cc2)C(=O)O1` (stereo not given in full): the composite z-score was -0.149 in assay [1]; -0.581 in assay [5]; -0.296 in [7]; 0.167 in assay [8]; -0.405 in assay [9]; -0.0953 in assay [10]. The composite z-score in [11] was -0.316; in [12], -0.182; in assay [13] it was -0.165; in assay [15], -0.342; in [16] it was -0.255; in assay [17], -0.014. The figures for the composite z-score in assay [18], in assay [19] and in [20] were -0.293, 0.0635 and 0.757, respectively. In addition, the z-score in assay [2] was -0.349 (inactive); in assay [3], -0.592 (inactive); in assay [4], 0.338 (inactive); in assay [6], 0.415 (inactive); in [14] it was 0.597 (inactive).
